This passage reports Potency results from PubChem BioAssay (NCATS).

Inconclusive results are not listed. A call without a number means that no potency is given here. Active and inactive are the calls of the source. Calls come from the whole dose curve.

The test is described as follows: S16 Schwann cell PMP22 intronic element beta-lactamase assay (AID 624044). Note: nearly all actives have a fitted effect of over 15% in size. As to conditions: S16 rat Schwann cells, PMP22 element beta-lactamase FRET, 24 h; series mostly up to 38.3 µM. Put shortly:
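Beta-lactamase reporter under a PMP22 intronic regulatory element in stable S16 rat Schwann cells; 24 h compound exposure. 460 nm blue signal normalized between DMSO (0%) and potassium clavulanate, with 535 nm FRET tracking viability; curves classed by r2 and response.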
With `CN1[C@@H]2CC[C@H]1CC(OC(=O)C(CO)c1ccccc1)C2` (some centres undefined), the Potency entry was “inactive”.

As for `CCCCCCCCCCCCCCCCCC(=O)O`, the Potency result is “inactive”.

For `CN1[C@@H](CC(=O)c2ccccc2)CCC[C@H]1C[C@H](O)c1ccccc1`, the Potency result was “inactive”. Regarding `CN1[C@@H]2CC[C@H]1CC(OC(c1ccccc1)c1ccccc1)C2` (some centres undefined), the Potency entry was “inactive”.

As to `CCCCCCCCCCCCCCCC(=O)OC(C)C`, the Potency result is “inactive”. For `CCCOC(=O)c1ccc(O)cc1`, the Potency entry was “inactive”. Regarding `COc1cc(CNC(=O)CCCC/C=C/C(C)C)ccc1O`, the Potency result is “inactive”. Then `O=C(CCN1CCN(CCO)CC1)N1c2ccccc2Sc2ccc(C(F)(F)F)cc21`, with “inactive”; and `O=C(O)c1cc(O)c(O)c(O)c1`, with “inactive”. Take `O=C(O)/C=C/C(O)c1ccc(Cl)cc1` (centres undefined): the Potency result was “inactive”. For the compound `O=C(/C=C/c1ccccc1)NCCO`, the Potency entry was “inactive”.

For the compound `Nc1cc(-c2ccncc2)c[nH]c1=O`, the Potency entry was “inactive”. In the case of `CCCCCCCCCCCC(=O)[O][Sn]([CH2]CCC)([CH2]CCC)[O]C(=O)CCCCCCCCCCC`, the Potency result was “inactive”. Then `O=C(Nc1ccc(C(=O)O)c(O)c1)c1ccccc1`, with “inactive”.
